# Data reported in PubChem BioAssay (Tox21).
# Results filed as inconclusive are left out. Values without a mark were called inactive. Activity calls are given as the source filed them. The call rests on the fitted dose curve. Positions of bridges follow the written chain, without caps; N, C: chain ends. Non-standard residues stand in square brackets, D forms with d. Residues, ends and D or L forms follow the SMILES beside them. *: point of attachment. pGlu = O=C1CC[C@@H](C(=O)O)N1; X2 = CC[C@H](C)CCCCC(=O)*; Thz = O=C(O)[C@@H]1CSCN1; Dab = NCC[C@H](N)C(=O)O
# Test: qHTS assay to identify small molecule antagonists of the estrogen receptor alpha (ER-alpha) signaling pathway - cell viability counter screen (AID 743074);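 further: HEK293 cells carrying ER-alpha-UAS-bla reporter stimulated with 17beta-estradiol; nearly all actives have a fitted effect of over 45% in size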
# Details: ERalpha-bla HEK293 viability, CellTiter-Glo luminescence, 18 h; series mostly up to 69.4 µM; activity, negative = cytotoxicity: at the top concentration
# On the % scale 0 is the no-effect control and ±100 the full control effect; potency means the concentration at half of the fitted maximal effect.
Structure (SMILES),"activity, negative = cytotoxicity",Potency
CS(=O)(=O)NC(=O)CCC/C=C\C[C@H]1C(=O)C[C@@H](O)[C@@H]1/C=C/[C@H](O)COc1ccccc1,27.4%,
CCCCCCCCCCCCCCCCOCCOCCOCCOCCOCCOCCOCCOCCOCCOCCOCCOCCOCCOCCOCCOCCOCCOCCOCCOCCO,,21.3 µM (active)
c1ccc2cc(C3=NCCN3)ccc2c1,8.22%,
CCC[C@@H]1C[C@@H](C(=O)N[C@@H]([C@H]2O[C@H](SC)[C@H](O)[C@@H](O)[C@H]2O)[C@H](C)Cl)N(C)C1,-4.48%,
CCCCC/C=C\CCC(=O)N[C@H]1[C@H](Oc2c3cc4cc2Oc2ccc(cc2Cl)[C@@H](O[C@@H]2O[C@H](CO)[C@@H](O)[C@H](O)[C@H]2NC(C)=O)[C@@H]2NC(=O)[C@H](NC(=O)[C@@H]4NC(=O)[C@H]4NC(=O)[C@@H](Cc5ccc(c(Cl)c5)O3)NC(=O)[C@H](N)c3ccc(O)c(c3)Oc3cc(O)cc4c3)c3ccc(O)c(c3)-c3c(O[C@H]4O[C@H](CO)[C@@H](O)[C@H](O)[C@@H]4O)cc(O)cc3[C@@H](C(=O)O)NC2=O)O[C@H](CO)[C@@H](O)[C@@H]1O,24.8%,
O.O=C([O-])CC([S-])C(=O)[O-].[Au+].[Na+].[Na+] (stereo not drawn),-11%,
C=CC1=C(C)C2=CC3=NC(=C(CC(=O)[O-])C4=NC(=C(C)C4=C([O-])[O-])C=c4[n-]c(c(C)c4CC)=CC1=N2)C(CCC(=O)[O-])C3C.[Cu+2].[Na+].[Na+].[Na+] (stereo not drawn),-20.4%,
O=C1CC[C@@H](C(=O)N2CSC[C@H]2C(=O)O)N1 ([pGlu]-[Thz]-OH),8.59%,
CN1[C@@H]2CCC[C@H]1CC(NC(=O)c1nn(C)c3ccccc13)C2 (stereo partly drawn),5.43%,
CC(=O)N[C@@H]1C(O[C@H]2O[C@H](C(=O)O)C(O)[C@H](O)[C@H]2O)[C@H](O)[C@@H](CO)O[C@H]1O[C@@H]1C(C(=O)O)O[C@@H](O[C@H]2[C@H](O)[C@@H](CO)OC(O)[C@@H]2NC(C)=O)[C@H](O)[C@H]1O (stereo partly drawn),-18.1%,
COC(=O)[C@H]1[C@H]2C[C@@H]3c4[nH]c5cc(OC)ccc5c4CCN3C[C@H]2C[C@@H](OC(=O)/C=C/c2cc(OC)c(OC)c(OC)c2)[C@@H]1OC,27.6% [at 32.6 µM],
CC(C)[C@H](N)C(=O)OCC(CO)OCn1cnc2c(=O)[nH]c(N)nc21 (stereo partly drawn),1.35%,
N[C@H](CCC(=O)O)C(=O)O,12.9%,
CCOC(=O)Cc1cccc(-c2cc(CCCCCCc3ccc(O[C@H]4O[C@H](COC(C)=O)[C@@H](OC(C)=O)[C@H](OC(C)=O)[C@@H]4OC(C)=O)c(-c4cccc(CC(=O)OCC)c4)c3)ccc2O[C@H]2O[C@H](COC(C)=O)[C@@H](OC(C)=O)[C@H](OC(C)=O)[C@@H]2OC(C)=O)c1,16.3%,
CC1(C)[C@@H]2CC[C@@]1(C)[C@H](OC(=O)CSC#N)C2,-15.5%,
OC[C@H]1O[C@@H](n2cnc3c2NC=NC[C@H]3O)C[C@@H]1O,-8.25%,
CCC(=O)OCC(=O)[C@@]1(OC(=O)CC)[C@@H](C)C[C@H]2[C@@H]3CCC4=CC(=O)C=C[C@]4(C)[C@@]3(Cl)[C@@H](O)C[C@@]21C,-21.9%,
CC(C)[C@@H](C)/C=C/[C@@H](C)[C@H]1CC[C@H]2/C(=C/C=C3\C[C@@H](O)CC[C@@H]3C)CCC[C@]12C,-15.2%,
CC(=O)O[C@H]1CC[C@@]2(C)C(=CC[C@@H]3[C@@H]2CC[C@]2(C)C(c4cccnc4)=CC[C@@H]32)C1,-20.9%,

Structure (SMILES),"activity, negative = cytotoxicity",Potency
CCOC(=O)c1c[nH]c2cc(OCC(C)C)c(OCC(C)C)cc2c1=O,-10.8%,
Cc1ccc(C2(O)CCN(CCCC(=O)c3ccc(F)cc3)CC2)cc1,10.7%,
CN1c2c(nc(N)[nH]c2=O)NCC1CNc1ccc(C(=O)NC(CCC(=O)O)C(=O)O)cc1 (stereo not drawn),8.38%,
COc1ccc2cc([C@H](C)CO)ccc2c1,4.97%,
COc1cc(NCCCC(C)N)c2ncccc2c1 (stereo not drawn),-14.5%,
CC1(C)N=C(N)N=C(N)N1c1ccc(Cl)cc1,,12 µM (active)
CC[C@H](C)CCCCC(=O)N[C@@H](CCN)C(=O)N[C@H](C(=O)N[C@@H](CCN)C(=O)N[C@H]1CCNC(=O)[C@@H]([C@H](C)O)NC(=O)[C@H](CCN)NC(=O)[C@H](CCN)NC(=O)[C@H](CC(C)C)NC(=O)[C@@H](CC(C)C)NC(=O)[C@H](CCN)NC1=O)[C@@H](C)O (X2-[Dab]T[Dab][Dab][Dab][dL]L[Dab][Dab][dT]; lactam 4-C),9.34% [at 32.6 µM],
N[C@@H](C(=O)N[C@@H]1C(=O)N2C(C(=O)O)=C(Cl)CC[C@H]12)c1ccccc1,-8.04%,
O=P(O)(O)C(O)(Cc1cnc2ccccn12)P(=O)(O)O,-7.19%,
Cc1cccc(C)c1Nc1ncccc1C(=O)O,-20.3%,
CNCC(O)c1ccc(OC(=O)C(C)(C)C)c(OC(=O)C(C)(C)C)c1 (stereo not drawn),4.14% [at 32.6 µM],
CN[C@@H]1[C@@H](O)[C@@H](O[C@@H]2[C@@H](O)[C@H](O[C@H]3O[C@H](CN)[C@@H](O)[C@H](O)[C@H]3O)[C@@H](N)C[C@H]2NC(=O)C(O)CN)OC[C@]1(C)O (stereo partly drawn),10%,
CO/N=C(\C(=O)N[C@@H]1C(=O)N2C(C(=O)O)=CCS[C@H]12)c1csc(N)n1,-10.4%,
CC(C)C(=O)OCC(=O)[C@@]12O[C@H](C3CCCCC3)O[C@@H]1C[C@H]1[C@@H]3CCC4=CC(=O)C=C[C@]4(C)[C@H]3[C@@H](O)C[C@@]12C,-7.21%,
O=C(O)CCC/C=C\C[C@@H]1[C@@H](/C=C/[C@@H](O)COc2cccc(Cl)c2)[C@H](O)C[C@@H]1O,12.2%,
CC[C@H]1NC(=O)[C@@H](NC(=O)c2ncccc2O)[C@@H](C)OC(=O)[C@H](c2ccccc2)NC(=O)[C@@H]2CC(=O)CCN2C(=O)[C@H](Cc2ccccc2)N(C)C(=O)[C@@H]2CCCN2C1=O,-11.6%,
CC(O)[C@H]1CC[C@H]2[C@@H]3CC[C@@H]4C[C@@H](O)CC[C@]4(C)[C@H]3CC[C@]12C (stereo partly drawn),10.6%,
CC(=O)N(CC(C)C(=O)O)c1c(I)cc(I)c(N)c1I (stereo not drawn),18.5% [at 32.6 µM],
CCN1C(=O)NC(c2ccccc2)C1=O (stereo not drawn),-1.25% [at 32.6 µM],
